Structures are written as SMILES. Compounds without any hit were thinned out: in the full panel of roughly 83,000, 20% have a hit.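 The test compound was applied at a single concentration to cells in 96-well plates for 48 hours, and percent growth was recorded.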 A number with no mark means an inactive call. Calls of active or inactive are those of the source. Rule for the calls: active = growth percent below 10; inactive = the rest.

Among the test systems are SK-MEL-2 melanoma; EKVX NSCLC; SN12C renal; UO-31 renal; TK-10 renal; CAKI-1 renal; A498 renal; CCRF-CEM leukemia; RPMI-8226 leukemia; OVCAR-8 ovarian; OVCAR-5 ovarian; OVCAR-4 ovarian; SK-OV-3 ovarian; IGROV1 ovarian; OVCAR-3 ovarian; HS 578T breast; NCI/ADR-RES ovarian; SR leukemia; MOLT-4 leukemia; ACHN renal.
Holding throughout (assay): NCI-60 one-dose screen, 48 h (100 = growth as untreated, 0 = no growth, -100 = all killed)
What all share (conditions): 10 µM unless noted

In the case of `N/C(=N/N=C/c1ccccc1)N/N=C\c1ccccc1`, the growth with SK-MEL-2 melanoma is 42.1%; in the assay on EKVX NSCLC, 76.5%; in the assay on SN12C renal, 67.4%; in the assay with UO-31 renal, 68.2%; in the assay with TK-10 renal, 73.9%; with CAKI-1 renal, 62.9%. The growth is 66.6% in the assay on A498 renal; 50.6% with CCRF-CEM leukemia; 55.3% in the assay with RPMI-8226 leukemia; 65.2% with OVCAR-8 ovarian; 83.4% in the assay on OVCAR-5 ovarian; 87.2% in the assay on OVCAR-4 ovarian. Also, the growth with SK-OV-3 ovarian is 72.4%; in the assay with IGROV1 ovarian, 73%; with OVCAR-3 ovarian it was 12.6%; in the assay on HS 578T breast, 67.7%; in the assay on NCI/ADR-RES ovarian it was 10.7%.
Regarding `S=C(Cc1ccc2c(c1)CCCC2)N1CCOCC1`, the growth with SK-MEL-2 melanoma is 87.1%; in the assay with EKVX NSCLC, 97.5%; in the assay on SN12C renal, 101%; in the assay with UO-31 renal, 92.2%; in the assay on TK-10 renal it was 106%; in the assay with CAKI-1 renal, 102%. The growth is 101% in the assay on A498 renal; 119% in the assay on CCRF-CEM leukemia; 94.7% with SR leukemia; 112% in the assay on RPMI-8226 leukemia; 104% in the assay on OVCAR-8 ovarian; 99.2% in the assay with OVCAR-5 ovarian. Besides, the growth was 96.6% with OVCAR-4 ovarian; 98.2% in the assay with SK-OV-3 ovarian; 101% with IGROV1 ovarian; 107% in the assay on OVCAR-3 ovarian; 115% in the assay on HS 578T breast; 105% with NCI/ADR-RES ovarian.
For the molecule `CCc1ccccc1-n1c(-c2ccc(Cl)cc2)cc(-c2ccc(Cl)cc2)c(C#N)c1=O`, the growth in the assay with SK-MEL-2 melanoma is 103%; with EKVX NSCLC, 87.5%; in the assay on SN12C renal, 92.3%; in the assay on UO-31 renal it was 75.3%; in the assay with TK-10 renal, 94.5%; with CAKI-1 renal, 90.2%. For the same molecule, the growth was 94.9% with A498 renal; 34.4% in the assay on CCRF-CEM leukemia; 31.8% in the assay on MOLT-4 leukemia; 49.3% in the assay on RPMI-8226 leukemia; 88.9% with OVCAR-8 ovarian; 92.2% in the assay with OVCAR-5 ovarian. For the same molecule, the growth with SK-OV-3 ovarian is 96.5%; in the assay with IGROV1 ovarian, 96.1%; in the assay on OVCAR-3 ovarian, 87.7%; in the assay on HS 578T breast it was 88.4%; in the assay on NCI/ADR-RES ovarian it was 81.7%.
As for `COc1ccc2c(c1)C(=O)/C(=C/c1cccc(OCC(=O)Nc3nc(C)c(C)s3)c1)O2`, the growth is 59.9% with SK-MEL-2 melanoma; -45.3% (active) in the assay on EKVX NSCLC; 3.1% (active) in the assay with SN12C renal; -79.1% (active) in the assay with UO-31 renal; -14.3% (active) in the assay with TK-10 renal; -81.5% (active) in the assay with CAKI-1 renal. Further, the growth with A498 renal was 97.2%; in the assay on CCRF-CEM leukemia it was -69.6% (active); in the assay with MOLT-4 leukemia it was -65.4% (active); in the assay with RPMI-8226 leukemia it was -63.3% (active); with OVCAR-8 ovarian, 4.69% (active); in the assay on OVCAR-5 ovarian it was -77.3% (active). For the same molecule, the growth is -66.7% (active) with OVCAR-4 ovarian; 46.1% with SK-OV-3 ovarian; -58.9% (active) in the assay with OVCAR-3 ovarian; 5.38% (active) in the assay on HS 578T breast; -59% (active) in the assay on NCI/ADR-RES ovarian.
As to `c1ccc2cc3nc4cc5ccccc5cc4nc3cc2c1`, the growth in the assay on SK-MEL-2 melanoma was 104%; with EKVX NSCLC, 100%; with SN12C renal, 88.6%; in the assay with UO-31 renal, 89%; in the assay with TK-10 renal, 108%; in the assay on CAKI-1 renal, 113%. In addition, the growth in the assay with A498 renal is 107%; in the assay with CCRF-CEM leukemia, -24.9% (active); with MOLT-4 leukemia, 109%; in the assay with RPMI-8226 leukemia, 58.6%; in the assay with OVCAR-8 ovarian, 84.8%; with OVCAR-5 ovarian, 91.6%. The growth was 97.3% with SK-OV-3 ovarian; 86.7% in the assay with IGROV1 ovarian; 96.7% in the assay on OVCAR-3 ovarian; 102% in the assay with HS 578T breast; 73.4% in the assay on NCI/ADR-RES ovarian.
As for `O=C1/C(=C/c2ccccc2)CCc2nc3ccccc3c(/C=C/c3ccc(Cl)cc3)c21`, the growth in the assay with SK-MEL-2 melanoma was 93.7%; with EKVX NSCLC, 79%; in the assay on SN12C renal, 83.5%; in the assay on UO-31 renal it was 69.1%; with TK-10 renal, 145%; in the assay with CAKI-1 renal, 83.7%. The growth in the assay on A498 renal was 92.1%; in the assay on CCRF-CEM leukemia, 84.1%; in the assay on MOLT-4 leukemia, 80.3%; with RPMI-8226 leukemia it was 75.9%; in the assay on OVCAR-8 ovarian, 87.7%; in the assay on OVCAR-5 ovarian it was 108%. Further, the growth in the assay on OVCAR-4 ovarian is 80.5%; with SK-OV-3 ovarian, 81.8%; in the assay on IGROV1 ovarian, 72.3%; in the assay on OVCAR-3 ovarian it was 90.1%; in the assay on HS 578T breast it was 104%; in the assay with NCI/ADR-RES ovarian, 89.4%.
Take `CC(=O)OC1CCC2(C)C(=CC3C4CCC(=O)C4(C)CCC32)C1` (centres undefined): the growth with SK-MEL-2 melanoma was 93%; with EKVX NSCLC, 109%; in the assay on SN12C renal, 96.4%; with UO-31 renal it was 96.2%; with TK-10 renal, 108%; in the assay with ACHN renal it was 101%. Also, the growth in the assay on CAKI-1 renal was 101%; in the assay with A498 renal it was 154%; in the assay with RPMI-8226 leukemia, 89.3%; in the assay with OVCAR-8 ovarian it was 97.3%; in the assay with OVCAR-5 ovarian, 100%; in the assay on OVCAR-4 ovarian, 103%. Moreover, the growth with SK-OV-3 ovarian is 105%; in the assay with IGROV1 ovarian it was 105%; in the assay on OVCAR-3 ovarian it was 109%; in the assay with HS 578T breast, 119%; in the assay with NCI/ADR-RES ovarian it was 104%.
As for `COc1ccc(C2=NN(C(=O)c3cc(OC)c(OC)c(OC)c3)C(c3ccc(Cl)cc3)C2)cc1OC` (centres undefined), the growth was 39.5% in the assay on SK-MEL-2 melanoma; 53.4% in the assay on EKVX NSCLC; 39.5% with SN12C renal; 34.4% in the assay with UO-31 renal; 25.4% with TK-10 renal; 26.6% with CAKI-1 renal. The growth was -1.72% (active) with A498 renal; -2.55% (active) in the assay on CCRF-CEM leukemia; 9.1% (active) in the assay on MOLT-4 leukemia; -18.4% (active) in the assay with RPMI-8226 leukemia; 34.4% with OVCAR-8 ovarian; 41.4% in the assay with OVCAR-5 ovarian. For the same molecule, the growth was 52% with OVCAR-4 ovarian; 25.8% in the assay with SK-OV-3 ovarian; 36.7% in the assay with IGROV1 ovarian; -35.2% (active) in the assay with OVCAR-3 ovarian; 0.152% (active) with HS 578T breast; -36.3% (active) with NCI/ADR-RES ovarian.
